What all share (settings): mRNA level, 48 h; actives raise or lower the signal
Read-out in test [1]: MicroRNA 122 (MIR122), gene 406906
As to the kind of experiment: LTEA_HepaRG_MIR122: Life Technologies and Expression Analysis (LTEA) Assay for MicroRNA 122 (MIR122) using HepaRG (AID 2283516). Also: the transcript read is the microRNA miR-122. In outline:
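HepaRG, 48 h exposure, 8-pt half-log from 100 uM, 0.5% DMSO; TaqMan qRT-PCR; bidirectional fit vs DMSO.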

Read-out in test [2]: matrix metalloproteinase-10 (MMP10), MMP10 (gene 4319)
As to the kind of experiment: LTEA_HepaRG_MMP10: Life Technologies and Expression Analysis (LTEA) Assay for matrix metalloproteinase-10 (MMP10) using HepaRG (AID 2283517). In outline:
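Gain or loss of MMP10 mRNA is fitted relative to the 0.5% DMSO vehicle. The human hepatic line HepaRG receives a 48-hour serum-free exposure, in duplicate, with a maximum concentration of 100 uM.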

Read-out in the next test: MYC, MYC (gene 4609)
As to the kind of experiment: LTEA_HepaRG_MYC: Life Technologies and Expression Analysis (LTEA) Assay for MYC using HepaRG (AID 2283518). The gist of the method:
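Expression changes were scored by TaqMan qRT-PCR with ACTB, GAPDH and POLR2A normalization. Cultures in serum-free induction medium received duplicate 8-point concentration series, highest 100 uM, for 48 h; DMSO (0.5%) served as baseline.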

Read-out in test [3]: Paternally Expressed 10 (PEG10), PEG10 (gene 23089)
As to the kind of experiment: LTEA_HepaRG_PEG10: Life Technologies and Expression Analysis (LTEA) Assay for Paternally Expressed 10 (PEG10) using HepaRG (AID 2283520).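 As to AC50: PEG10 transcript by qRT-PCR normalised to ACTB GAPDH and POLR2A.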 In outline:
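Chemicals tested on HepaRG cells for 48 h, highest concentration 100 uM. PEG10 expression assessed by qRT-PCR relative to DMSO control.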

Read-out in test [4]: Protein phosphatase 2A (PPP2R4), PTPA (gene 5524)
As to the kind of experiment: LTEA_HepaRG_PPP2R4: Life Technologies and Expression Analysis (LTEA) Assay for Protein phosphatase 2A (PPP2R4) using HepaRG (AID 2283522). In outline:
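Gene-expression endpoint in HepaRG hepatic cells: 48 h treatment across eight half-log concentrations up to 100 uM in 0.5% DMSO. PPP2R4 mRNA by qRT-PCR, normalized to three endogenous control genes.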

Read-out in test [5]: Phosphatase and tensin (PTEN), PTEN (gene 5728)
As to the kind of experiment: LTEA_HepaRG_PTEN: Life Technologies and Expression Analysis (LTEA) Assay for Phosphatase and tensin (PTEN) using HepaRG (AID 2283523). In outline: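 Read-out is PTEN transcript level by multiplexed TaqMan qRT-PCR after 48 h chemical treatment of human HepaRG cultures in serum-free induction medium. Concentrations spanned 100 uM downward in half-log steps, 0.5% DMSO throughout; activity fitted in both directions against vehicle.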

Read-out in test [6]: solute carrier (SLC22A1), SLC22A1 (gene 6580)
As to the kind of experiment: LTEA_HepaRG_SLC22A1: Life Technologies and Expression Analysis (LTEA) Assay for solute carrier (SLC22A1) using HepaRG (AID 2283524).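 As to AC50: TaqMan qRT-PCR normalized to ACTB GAPDH and POLR2A housekeeping genes.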 The gist of the method: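 HepaRG (human liver line), 48 h dosing in serum-free induction medium; 8 conc., half-log down from 100 uM, 0.5% DMSO vehicle, duplicates. Endpoint: SLC22A1 mRNA, qRT-PCR, housekeeping-normalized; gain/loss fit vs DMSO.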

Read-out in test [7]: Pyruvate Dehydrogenase Kinase 4 (PDK4), PDK4 (gene 5166)
As to the kind of experiment: LTEA_HepaRG_PDK4: Life Technologies and Expression Analysis (LTEA) Assay for Pyruvate Dehydrogenase Kinase 4 (PDK4) using HepaRG (AID 2283525). The gist of the method:
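In this multiplexed human HepaRG expression assay, cells are treated 48 h with test chemicals across an eight-point range starting at 100 uM. PDK4 mRNA changes, normalized to ACTB/GAPDH/POLR2A, are fitted in both directions relative to vehicle.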

Read-out in test [8]: Nuclear factor NF-kappa-B p105 subunit (Homo sapiens) (UniProt P19838)
As to the kind of experiment: LTEA_HepaRG_NFKB1: Life Technologies and Expression Analysis (LTEA) Assay for Nuclear Factor Kappa B Subunit 1 (NFKB1) using HepaRG (AID 2283521). In outline:
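Differentiated human HepaRG cells in serum-free induction medium with 0.5% DMSO were exposed for 48 h to eight half-log concentrations, top 100 uM, in duplicate. NFKB1 mRNA measured by Fluidigm TaqMan qRT-PCR, normalised to ACTB, GAPDH and POLR2A; bidirectional fit versus DMSO.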

Read-out in test [9]: matrix metalloproteinase-3 (MMP3), MMP3 (gene 4314)
As to the kind of experiment: LTEA_HepaRG_MMP3: Life Technologies and Expression Analysis (LTEA) Assay for matrix metalloproteinase-3 (MMP3) using HepaRG (AID 2283519). The gist of the method: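 HepaRG, human; 48 h dosing, 8 conc. (max 100 uM, half-log), duplicate, 0.5% DMSO. Readout: MMP3 transcript by Fluidigm TaqMan qRT-PCR, ACTB/GAPDH/POLR2A-normalised. Gain or loss fitted vs DMSO.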

Structures are written as SMILES. Activity calls are given as the source filed them. The calls were made as follows: active = hit-call score of the fitted dose curve at least 0.9, where 1 is the maximum; inactive = score below 0.9.

Chain of Nuclear factor NF-kappa-B p105 subunit (Homo sapiens) (P19838 whole entry, looked up): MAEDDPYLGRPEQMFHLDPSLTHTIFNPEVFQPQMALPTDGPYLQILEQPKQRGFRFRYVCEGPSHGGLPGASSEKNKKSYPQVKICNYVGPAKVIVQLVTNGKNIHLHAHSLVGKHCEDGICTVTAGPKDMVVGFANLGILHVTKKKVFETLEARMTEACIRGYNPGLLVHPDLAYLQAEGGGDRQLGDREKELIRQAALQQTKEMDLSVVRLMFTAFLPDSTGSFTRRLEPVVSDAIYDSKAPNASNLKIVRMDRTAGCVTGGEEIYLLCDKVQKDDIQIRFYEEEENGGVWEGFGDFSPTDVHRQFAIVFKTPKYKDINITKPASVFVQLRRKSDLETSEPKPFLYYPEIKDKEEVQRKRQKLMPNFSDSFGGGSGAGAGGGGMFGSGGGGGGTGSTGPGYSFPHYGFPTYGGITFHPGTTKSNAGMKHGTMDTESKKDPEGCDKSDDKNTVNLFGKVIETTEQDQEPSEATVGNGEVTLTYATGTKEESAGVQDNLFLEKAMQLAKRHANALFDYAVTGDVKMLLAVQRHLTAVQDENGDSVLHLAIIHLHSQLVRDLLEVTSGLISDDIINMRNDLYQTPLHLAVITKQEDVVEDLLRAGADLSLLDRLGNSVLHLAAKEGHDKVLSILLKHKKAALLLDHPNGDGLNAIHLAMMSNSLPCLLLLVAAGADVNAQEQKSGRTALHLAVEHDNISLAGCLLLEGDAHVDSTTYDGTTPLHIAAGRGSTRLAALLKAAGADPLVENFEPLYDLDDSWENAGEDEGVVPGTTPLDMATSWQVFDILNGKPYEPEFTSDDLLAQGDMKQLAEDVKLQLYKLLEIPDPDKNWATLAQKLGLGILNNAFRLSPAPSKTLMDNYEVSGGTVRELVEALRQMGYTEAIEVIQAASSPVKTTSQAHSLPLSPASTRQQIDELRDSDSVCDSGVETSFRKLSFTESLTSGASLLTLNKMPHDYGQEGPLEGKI

Turning to `Oc1ccc(Cl)cc1Cl`, the outcome in test [1] was “inactive”; in test [2], “inactive”; with MYC, MYC (gene 4609), “inactive”; in test [3] it was “inactive”; in test [4], “inactive”; in test [5], “inactive”. Further, the result in [6] and in [7] was inactive.

`NS(=O)(=O)C(F)(F)C(F)(F)C(F)(F)C(F)(F)C(F)(F)C(F)(F)C(F)(F)C(F)(F)F`: the AC50 – broadly, the midpoint of the concentration-response curve, whichever way the signal moves – was 12.4 µM (active) in test [1]; 33.9 µM (active) in [2]; 26.8 µM (active) in the test with MYC, MYC (gene 4609); 5.02 µM (active) in [3]; 2.4 µM (active) in test [8]; 24.4 µM (active) in [4]. Besides, the AC50 was 26.2 µM (active) in test [5] and 9.51 µM (active) in [6]. In addition, in test [7], the result was inactive.

On to `Clc1ccc(C(c2ccccc2Cl)C(Cl)(Cl)Cl)cc1` (centres undefined), for which the outcome in test [1] is “inactive”; with MYC, MYC (gene 4609) it was “inactive”; in [9], “inactive”; in test [8] it was “inactive”; in [4] it was “inactive”; in test [5], “inactive”. Besides, the molecule was classed as inactive in test [6] and in [7].

Consider `CCC(C)c1cc([N+](=O)[O-])cc([N+](=O)[O-])c1O` (centres undefined), for which the AC50 in [1] was 2.73 µM (active); with MYC, MYC (gene 4609), 9.27 µM (active); in test [3], 1.26 µM (active); in test [4] it was 1.25 µM (active); in test [5] it was 5.41 µM (active); in [6], 1.74 µM (active). Also, the molecule was called inactive in test [8] and in test [7].

As for `N#Cc1ccc(N(CC(N)=O)CC(F)(F)F)cc1C(F)(F)F`, the outcome in [1] is “inactive”; with MYC, MYC (gene 4609) it was “inactive”; in test [9], “inactive”; in test [4], “inactive”; in [5], “inactive”; in [6], “inactive”. For the same molecule, the outcome in test [7] was inactive. Also, the AC50 in test [3] was 10.5 µM (active).

As for `O=C(O)C(F)(F)C(F)(F)C(F)(F)C(F)(F)C(F)(F)C(F)(F)C(F)(F)C(F)(F)F`, the AC50 is 74.4 µM (active) in test [1]; 78.7 µM (active) with MYC, MYC (gene 4609); 86.1 µM (active) in test [6]; 32.8 µM (active) in test [7]. For the same molecule, the molecule was classed as inactive in [3], in test [4] and in [5].

Regarding `Oc1ccc(C(c2ccc(O)cc2)(C(F)(F)F)C(F)(F)F)cc1`, the molecule was classed as inactive in [1], in [3], in [8], in [5] and in test [7]. Also, the AC50 in the test with MYC, MYC (gene 4609) is 77.5 µM (active); in [4], 89 µM (active); in [6] it was 71.9 µM (active).

Take `CC(C)(c1ccccc1)c1ccc(O)cc1`: the outcome was “inactive” in test [1]; “inactive” in the test with MYC, MYC (gene 4609); “inactive” in [8]; “inactive” in test [4]; “inactive” in [5]; “inactive” in test [7]. For the same molecule, the AC50 is 84.7 µM (active) in test [3] and 50 µM (active) in [6].

`O=S(=O)(O)C(F)(F)C(F)(F)C(F)(F)C(F)(F)F`: the outcome is “inactive” in test [1]; “inactive” with MYC, MYC (gene 4609); “inactive” in test [3]; “inactive” in test [8]; “inactive” in test [4]; “inactive” in test [5]. For the same molecule, the call in test [6] and in test [7] was inactive.

In the case of `C[C@]12CCC(=O)C=C1CC[C@@H]1[C@@H]2CC[C@]2(C)C(=O)CC[C@@H]12`, the outcome in test [1] is “inactive”; with MYC, MYC (gene 4609), “inactive”; in test [4], “inactive”; in test [5] it was “inactive”; in test [6] it was “inactive”; in [7], “inactive”. For the same molecule, the AC50 in test [3] is 6.54 µM (active).

Consider `Nn1cnnc1`, for which the outcome in test [1] was “inactive”; with MYC, MYC (gene 4609), “inactive”; in [3], “inactive”; in test [8], “inactive”; in [4], “inactive”; in test [5] it was “inactive”. For the same molecule, the molecule was classed as inactive in test [6] and in test [7].

Take `c1cc2ccc3cccc4ccc(c1)c2c34`: the outcome in test [1] was “inactive”; with MYC, MYC (gene 4609) it was “inactive”; in test [3], “inactive”; in [8], “inactive”; in test [4] it was “inactive”; in test [5], “inactive”. Besides, the molecule was called inactive in [6] and in [7].

In the case of `O=C(O)C(F)(F)C(F)(F)C(F)(F)C(F)(F)C(F)(F)F`, the outcome is “inactive” in test [1]; “inactive” with MYC, MYC (gene 4609); “inactive” in [3]; “inactive” in test [4]; “inactive” in [5]; “inactive” in test [6]. The AC50 in test [7] was 14.9 µM (active).

Turning to `CO/C=C(/C(=O)OC)c1ccccc1COc1cccc(C(F)(F)F)n1`, the half-maximal activity concentration (AC50) was 6.86 µM (active) in test [1]; 9.71 µM (active) with MYC, MYC (gene 4609); 23.9 µM (active) in test [9]; 5.3 µM (active) in test [6]. Moreover, the molecule was classed as inactive in [8], in test [4], in test [5] and in test [7].

Take `CCNc1nc(NC(C)C)nc(SC)n1`: the outcome in test [1] was “inactive”; in the test with MYC, MYC (gene 4609), “inactive”; in test [8] it was “inactive”; in [4] it was “inactive”; in test [5], “inactive”; in [7], “inactive”. Also, the AC50 in test [3] is 12.4 µM (active); in test [6], 37.3 µM (active).

On to `Clc1ccc(Cl)cc1`, for which the outcome was “inactive” in test [1]; “inactive” with MYC, MYC (gene 4609); “inactive” in test [3]; “inactive” in test [8]; “inactive” in test [4]; “inactive” in test [5]. Besides, the outcome in [6] and in test [7] was inactive.

For `CCCCCCOC(=O)c1ccccc1C(=O)OCCCCCC`, the outcome is “inactive” in test [1]; “inactive” in the test with MYC, MYC (gene 4609); “inactive” in test [3]; “inactive” in test [8]; “inactive” in [4]; “inactive” in test [5]. In addition, the outcome in test [7] was inactive. In test [6], the AC50 is 0.0876 µM (active).

Source of the values: PubChem BioAssay (EPA / NIEHS).
